Tau fibril ThT: blocks human tau fibril formation measured by thioflavin T; recombinant tau K18 P301L, heparin-induced fibrillization, ThT fluorescence; Potency, µM (top dose mostly 57.4 µM), without a hit: at the top dose activity, negative = inhibition, most hits filed as inhibitors; AID 1460; 2.1% of 270,000 active; further: on the % scale 0 is the no-effect control and ±100 the full control effect; nearly all actives have a fitted effect of over 55% in size
Target sequence (P10636 561-689 P618L limits assumed): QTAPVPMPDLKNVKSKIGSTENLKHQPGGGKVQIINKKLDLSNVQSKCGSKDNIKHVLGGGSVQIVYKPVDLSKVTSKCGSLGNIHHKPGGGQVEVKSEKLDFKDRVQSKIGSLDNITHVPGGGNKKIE
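Heparin-induced (20 uM) aggregation of recombinant human K18 P301L tau, 15 uM unlabeled with 0.24 uM labeled, pH 7 acetate buffer, 6 hr at 37 C with compound. Fibrils quantified by 30 uM ThT fluorescence after 1 hr ambient incubation.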
HTT cytoprotect: Huntington cell model cytoprotection by ATP luminescence. 0.14% of 230,000 active. PC12 HTT-Q103 induced, cytoprotection, ATP luminescence, 40 h. AID 1471. Potency, µM (doses to about 56.4 µM), for the others: cytoprotection (ATP increase), usual class: activators; further: % of control where 0% means no effect; nearly all actives have a fitted effect of over 45% in size
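Readout: ATPlite luminescence (ATP level). Model: stable PC12, inducible Htt exon1 Q103-GFP. Inducer: tebufenozide, 100 nM final. Compounds: dose series. No G418 in medium.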
Tau fibril FP: blocks human tau fibril formation measured by polarization | P10636 | K18 P301L tau heparin fibrillization, Alexa594 FP, 6 h | Potency, µM (highest dose often 57.7 µM), for inactives: at the highest dose activity, negative = inhibition, actives largely listed as inhibitors | 0.39% of 280,000 active | AID 1468; further: on the % scale 0 is the no-effect control and ±100 the full control effect; nearly all actives have a fitted effect of over 55% in size
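Steps: dispense K18 P301L tau (15 uM plus 0.24 uM Alexa 594 tracer, final) in pH 7 sodium acetate; add compound; add heparin (20 uM final); incubate 6 hr, 37 C; add ThT (30 uM final); after 1 hr ambient, read FP.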
HttQ103 aggreg: mutant huntingtin aggregation inhibition; Potency, µM (series often up to 46.1 µM), inactives show at the highest dose activity change, negative = inhibition, most hits filed as inhibitors; 1.1% of 220,000 active; PC12 HttQ103-GFP aggregates, Acumen cytometry, 40 h; further: on the % scale 0 is the no-effect control and ±100 the full control effect; nearly all actives have a fitted effect of over 60% in size
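PC12/HTTQ103-GFP, ecdysone-inducible; teb 100 nM; cpd qHTS titration; GFP aggregates read on laser cytometer, Ex 488/Em 500-530 nm.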
Tau fluor cs: counter-screen for tau fibril formation inhibitors. tau K18 P301L (four-repeat tau fragment) Alexa594 fluorescence, heparin fibrillization. Potency, µM (doses to about 57.7 µM), without a hit: at the top dose activity change, negative = decrease. 0.93% of 280,000 active. AID 1463; further: on the % scale 0 is the no-effect control and ±100 the full control effect; nearly all actives have a fitted effect of over 55% in size
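Human K18 P301L tau (15 uM unlabeled plus 0.24 uM Alexa 594-labeled, final) in 100 mM sodium acetate pH 7 was mixed with compound and 20 uM heparin and incubated 6 hr at 37 C.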
Numbers without * were called inactive; ? = inconclusive; . = no result given; [ ] = dose if it differs, or a comment. Compounds with a hit are over-represented: about 3.7% of the library has one in this group of screens. The call rests on the fitted dose curve; in most records, active means well fitted curve in the direction sought with a large enough effect; inconclusive means small, poorly fitted or top-dose-only effect, or another doubt; inactive means no such curve, though single readings can be large; an effect the other way counts as inactive or inconclusive. Potency means the concentration at half of the fitted maximal effect.

SMILES | Tau fibril ThT | HTT cytoprotect | Tau fibril FP | HttQ103 aggreg | Tau fluor cs
CCN1C=C(Cc2cccs2)C2=C(C1)C(c1cccs1)C(C#N)=C(N)O2 (stereo not given) | 22.4µM* | -44.6% | -9.0% | 8.8% | -23.2%
COC1=C(OC)C(=O)c2ccccc2C1=O | 12.6µM* | -14.3%[1.9 µM] | ? | . | -23.0%
Cc1ccc2cc(C=C(C#N)C#N)c(N3CCCCC3)nc2c1 | 25.1µM* | -43.6% | ? | 29.2% | -16.9%
Cc1cc(C)c2nc3s/c(=C/c4ccccc4)c(=O)n3c2c1 | 28.2µM* | -14.8% | ? | 3.8% | -24.5%
COc1ccc(-c2nc(-c3cccs3)c(-c3cccs3)[nH]2)cc1OC | ? | -83.3% | 9.9% | ? | 10µM*[quencher]
Cc1cc(C)cc(NC(=O)CN(C)S(=O)(=O)c2ccc3[nH]c4c(c3c2)CCCC4)c1 | -7.3% | . | -9.0% | . | 4.47µM*[quencher]
O=C(C1CCC(CNS(=O)(=O)c2cccc3nsnc23)CC1)N1CC=C(c2ccccc2)CC1 (stereo not given) | -15.0% | -36.3% | 4.3% | 8.91µM* | -15.4%
COc1ccc(C2=C(C)C(N3CCC(C(=O)NCc4ccco4)CC3)=NS2(=O)=O)cc1 | -8.2% | . | -9.6% | . | -6.2%
Clc1cnc(N/N=C/c2cccs2)c(Cl)c1 | ? | -29.4% | 1.6% | -20.0% | -18.5%
Cc1ccc(-c2nnc(Nc3ccc(C(N)=O)cc3)c3ccccc23)cc1S(=O)(=O)N1CCCCC1 | -7.3% | . | 28.2µM* | . | ?
COc1ccc(-c2nc3cnc(N4CCN(C)CC4)nc3n(Cc3cccc(OC)c3)c2=O)cc1 | . | 3.5% | . | . | .
Oc1ccc(N2CCN(c3nc(-c4cccs4)nc4ccccc34)CC2)cc1 | . | -2.3%[10 µM] | 5.3% | -16.8%[9.22 µM] | 14.1µM*[quencher]
Cc1ccc(C(=O)Nc2nc(=O)n(C)s2)cc1 | 5.6% | -81.7% | -5.5% | 18.6% | -2.0%
Cc1ccc(NC(=S)NNc2ncc(C(F)(F)F)cc2Cl)c(C)c1 | -14.1% | 17.4% | -5.7% | ? | -8.6%
CCN(CC)CC[n+]1ccc2c(C)c3[nH]c4ccccc4c3c(C)c2c1 | . | -36.0%[10 µM] | . | . | .
COc1ccc(C2CC(O)(c3ccccc3)Oc3cc(OC)ccc32)cc1 (stereo not given) | -13.4% | -20.9%[10 µM] | -1.3% | -8.6%[9.22 µM] | ?
CC1CCCCN1S(=O)(=O)c1ccc(C(=O)Nc2ccccc2-c2nc3ccccc3[nH]2)cc1 (stereo not given) | 15.5% | 7.1%[10 µM] | 14.1µM* | 8.4% | ?
Cc1n[nH]c(C)c1N=Nc1ccc(Br)cc1 | 11.2µM* | -3.8% | -13.5% | 7.4% | -29.8%
CC(C)[C@@H]1OC(=O)C=CC=CC=CC=CC=CC[C@@H](O)[C@H](C)[C@@H](O)C[C@H](O)C[C@H](O)C[C@H](O)C[C@H](O)C[C@H](O)C[C@H](O)C=C[C@@H]1C | . | -4.5%[10 µM] | . | . | .
COc1ccc2nc3cccc(OC)c3nc2c1 | 15.8µM* | -49.7% | ? | 8.3% | -25.7%
O=c1[nH]n2c(=O)c3c([nH]c2c1N=Nc1cccc(Cl)c1)CCC3 | -0.8% | . | 2.3% | 13.3% | 1.4%
Nc1ccc(-c2nc3ccc([N+](=O)[O-])cc3[nH]2)cc1 | 12.6µM* | -53.5%[10 µM] | 13.7% | 4.1% | ?
COc1cccc(N2C(=O)C(CC(=O)Nc3ccc(Cl)cc3)N(Cc3ccc4c(c3)OCO4)C2=O)c1 (stereo not given) | 5.2% | . | -12.3% | . | ?
COc1ccc(N(Cc2cccs2)C(=O)COc2cc(C)c(Cl)c(C)c2)cc1 | -12.1% | . | 3.9% | . | -4.6%
O=C(SCc1cccc2ccccc12)c1ccc(Cl)cc1 | . | 4.0%[10 µM] | . | . | .
SMILES | Tau fibril ThT | HTT cytoprotect | Tau fibril FP | HttQ103 aggreg | Tau fluor cs
CCOC(=O)c1c(NC(=O)c2ccccc2C)sc2c1CCCC2 | 31.6µM* | . | ? | . | -24.3%
C[n+]1c2n(c3ccccc31)N=C(c1ccc(-c3ccccc3)cc1)CS2 | ? | -51.8%[10 µM] | -1.1% | ? | 8.1%
O=[N+]([O-])c1ccc(CSc2ncnc3c2ncn3[C@@H]2O[C@H](CO)[C@H](O)[C@H]2O)cc1 | -13.3% | . | -5.6% | . | -6.1%
COc1ccc(CCNC(=O)c2cc3c(s2)-c2c(C)cccc2OC3)c(OC)c1 | ? | . | 0.4% | . | ?
C=CCNc1sc(C(=O)c2ccccc2)c(N)c1-c1nc2ccccc2s1 | -7.2% | -14.0% | -7.0% | 4.3% | -3.7%
Cc1cc(Cl)nc(-n2nc(C)cc2C)n1 | -5.1% | -1.4%[10 µM] | -2.5% | ? | -2.3%
Cc1cc(NC(=O)c2cc3cccc([N+](=O)[O-])c3[nH]2)ccc1F | . | 2.3%[10 µM] | ? | -0.4%[9.22 µM] | 25.1µM*[quencher]

From PubChem
